The structures appear in SMILES notation. Records with an inconclusive call do not appear. A call without a number means that no potency is given here. Activity calls are given as the source filed them. Calls come from the whole dose curve; as a rule, active = well fitted activation curve with a large enough effect; inconclusive = small, poorly fitted or top-dose-only effect; inactive = no such curve, though single readings can be large or run the other way.

The experiment can be described thus: qHTS Assay for Identifying a Potential Treatment of Ataxia-Telangiectasia: Secondary assay (no NCS) hit validation.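 Note: phosphorylated KAP1 signal as a proxy for ATM-like kinase activity.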 As to conditions: A-T patient fibroblasts, AlphaLISA, no DNA damage added, 90 min; series mostly up to 76.9 µM. The essentials: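 hTERT-immortalized A-T patient fibroblasts (F2112), 500 cells/well, exposed to compounds at up to 76.7 uM final without NCS at 37C. KAP-1 phosphorylation measured by AlphaLISA after lysis and 6 h detection at 25C.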
In general terms: qHTS replaces the single test concentration by a dilution series.
For the compound `COc1ccc(Nc2cc3n(c(=O)n2)CCc2cc(OC)c(OC)cc2-3)cc1`, the Potency entry was “inactive”.
The value for `COC(=O)Cn1ccc2cc(S(=O)(=O)N3CCCCC3)ccc21` was “inactive”; that for `C/C(CCC1CC(C)OC1=O)=N\NC(N)=S` (stereo not given) was “inactive”.
For the compound `CC(Oc1ccccc1)C(=O)Nc1cccc(NC(=O)c2ccco2)c1` (stereo not given), the Potency entry was “inactive”.
The value for `C=C(C)n1c(=O)n(Cc2ccccc2C)c2ccccc21` was “inactive”; that for `CC(C)NC(=O)c1ccc(COc2ccc(C(C)(C)C)cc2)o1` was “inactive”; that for `O=C(NC12CC3CC(CC(C3)C1)C2)c1cccc(OC(F)F)c1` was “inactive”.
As for `CN(C)C(=O)c1nc2ccc(Cl)cn2c1CNCc1cccc(OC(F)(F)F)c1`, the Potency entry is “inactive”.
As for `Cc1ccccc1S(=O)(=O)Oc1ccc2ccc(O)cc2c1`, the entry is “inactive”.
As for `O=C(c1nn2c(C(F)(F)F)cc(-c3ccc(F)cc3)nc2c1Cl)N1CCOCC1`, the entry is “inactive”.
As for `CC(C)(C)n1nc2c(c1NC(=O)C1CC(=O)N(c3ccc(Cl)cc3)C1)CS(=O)(=O)C2` (stereo not given), the entry is “inactive”.
Consider `CCCCN(c1nc2ccccc2nc1Cl)S(=O)(=O)c1ccc(C)cc1`, for which the Potency entry is “inactive”.
The value for `O=C(CCCn1nnnc1CN1CCOCC1)N1CCC(c2ccc(F)cc2)C1` (stereo not given) was “inactive”; that for `COc1cc(/C=C2\CCOC2=O)cc(OC)c1OC` was “inactive”.
As for `COc1ccccc1C(=O)NC(=O)Nc1cccc(Cl)c1`, the entry is “inactive”.

The values above are taken from PubChem BioAssay AID493201 (National Center for Advancing Translational Sciences (NCATS), 2011).
